In the supplement of paper PMC6555819:

Tests used:
Assay in all cases: PBM binding z-score (relative to random genomic background probes); higher = stronger binding; sequences stand for … in GC…GCGATTGACAGCGTAGAATGAAGG
[1] = test system: FXR:RXRa (NR concentration 270 nM, RXRa partner concentration 90 nM)
How it was run: (§1)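 Random background probes are the reference for binding z-scores. These scores derive from regression-normalized fluorescence on custom Agilent 4×180K protein-binding microarrays incubated 1 h with ligand-free nuclear receptor dimers. Binding was detected with antibodies against each partner (one per run).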

[2] = test system: LXRa:RXRa (NR concentration 270 nM, RXRa partner concentration 90 nM)
How it was run: as §1

[3] = test system: LXRa homodimer (NR concentration 270 nM)
How it was run: as §1

[4] = test system: LXRb:RXRa (NR concentration 270 nM, RXRa partner concentration 90 nM)
How it was run: as §1

[5] = test system: LXRb homodimer (NR concentration 270 nM)
How it was run: as §1

[6] = test system: PPARa:RXRa (NR concentration 270 nM, RXRa partner concentration 90 nM)
How it was run: as §1

[7] = test system: PPARg:RXRa (NR concentration 180 nM, RXRa partner concentration 90 nM)
How it was run: as §1

[8] = test system: PPARg:RXRa 270nM:90nM, anti-RXR (NR concentration 270 nM, RXRa partner concentration 90 nM)
How it was run: as §1

[9] = test system: PPARg:RXRa 30nM:10nM, anti-RXR (NR concentration 30 nM, RXRa partner concentration 10 nM)
How it was run: as §1

[10] = test system: PPARg:RXRa 90nM:30nM, anti-RXR (NR concentration 90 nM, RXRa partner concentration 30 nM)
How it was run: as §1

[11] = test system: PPARg:RXRa DBDmut IVT, anti-RXR (DBD mutation: RXRa K156A/R161A, NR concentration 270 nM, RXRa partner concentration 90 nM)
How it was run: as §1

[12] = test system: PPARg:RXRa IVT, anti-PPARg (NR concentration 270 nM, RXRa partner concentration 90 nM)
How it was run: as §1

[13] = test system: PPARg DBDmut:RXRa IVT, anti-PPARg (DBD mutation: PPARg1 K132A/R137A, NR concentration 270 nM, RXRa partner concentration 90 nM)
How it was run: as §1

[14] = test system: PPARg DBDmut IVT, anti-PPARg (DBD mutation: PPARg1 K132A/R137A, NR concentration 270 nM)
How it was run: as §1

[15] = test system: PPARg homodimer (NR concentration 180 nM)
How it was run: as §1

[16] = test system: PXR:RXRa (NR concentration 270 nM, RXRa partner concentration 90 nM)
How it was run: as §1

[17] = test system: PXR homodimer (NR concentration 270 nM)
How it was run: as §1

[18] = test system: RARa:RXR (NR concentration 270 nM, RXRa partner concentration 90 nM)
How it was run: as §1

[19] = test system: RARa homodimer (NR concentration 270 nM)
How it was run: as §1

[20] = test system: RARb:RXRa (NR concentration 270 nM, RXRa partner concentration 90 nM)
How it was run: as §1

Sequence	PBM binding z-score [1]	PBM binding z-score [2]	PBM binding z-score [3]	PBM binding z-score [4]	PBM binding z-score [5]	PBM binding z-score [6]	PBM binding z-score [7]	PBM binding z-score [8]	PBM binding z-score [9]	PBM binding z-score [10]	PBM binding z-score [11]	PBM binding z-score [12]	PBM binding z-score [13]	PBM binding z-score [14]	PBM binding z-score [15]	PBM binding z-score [16]	PBM binding z-score [17]	PBM binding z-score [18]	PBM binding z-score [19]	PBM binding z-score [20]
TCTATTAGTTGATTAGGCCAACCGAAACAGCGGA	0.75	0.591	0.444	0.663	0.882	0.722	0.22	2.07	3.98	3.02	2.31	0.958	0.847	0.784	1.2	0.477	0.547	0.834	1.24	0.707
AGAACGAGGGCACGCTGAGCTGATAGCAGAGTAG	0.647	0.277	-0.751	-0.0518	-0.909	1.98	1.91	1.81	0.448	0.908	4.56	3.89	0.483	-0.228	0.179	-0.0742	-0.541	0.485	-0.937	2.39
CGAACGAGGGCATTAGTTGATAGCAAATGCCGAT	0.0908	-0.0116	-0.501	-0.0875	-0.766	0.595	0.83	0.432	0.0228	-0.0505	2.78	1.35	-1.12	-0.313	-0.0468	0.174	0.377	0.239	-0.278	1.51
TCGAGTAGGTTAGTCTGGGCATTCAGCCAACATA	-0.238	-0.131	-0.19	-0.216	-1.35	0.169	-0.258	0.528	0.844	0.781	1.92	1.79	-0.593	-0.623	-0.00252	-0.302	-0.724	-0.271	-0.668	-0.185
CTCGTAAGGTCGTGCTCAGGTGAGTATACCAAAC	3.16	2.44	-0.206	1.97	0.357	3.48	0.721	1.85	0.398	1.07	0.319	1.17	0.192	0.162	1.03	2.23	-0.00148	3.61	-0.224	2.83
CAAACTAGGTCACAGGAAGGTCAAAGTCCGCATG	5.68	6.01	4.15	4.78	1.18	6.19	9.73	7.57	5.77	7.73	8.64	8.8	3.59	2.12	6.59	5.73	1.51	7.15	2.2	4.93
GTACCACGGTGAATAGGTCGTTGATGAGTAGGCG	-0.0112	-0.00221	-0.237	-0.365	-0.842	0.664	0.525	0.597	-0.227	0.557	-0.0107	0.889	-0.572	-0.695	0.25	0.0182	-0.47	0.233	-0.371	0.587
ATCGAAAGGTCGACGAGGTGAGTGTACACCGTTT	4.72	3.35	0.236	2.78	0.198	4.42	2.9	3.72	1.14	2.63	1.06	2.45	1.21	0.365	1.48	3.37	1.03	3.93	0.268	3.89
GCTTGTACATCAAGGTTAAGAAAGACTAAGCTAA	0.247	0.691	-0.229	0.559	-0.133	0.96	0.118	0.299	-0.184	0.084	-0.0633	0.772	0.219	-0.0385	0.116	0.266	-0.152	0.856	0.262	0.882
CGTCAAAGTTCAACTAAGGTAACGAAAAGCACGC	7.29	6.07	3.55	3.97	2.13	5.07	4.84	5.42	2.21	4.48	0.421	2.48	0.738	0.747	4.18	5.19	4.69	4.25	2.25	5.13
TCTTGTAGATCAATAGAGGTTGAGAAAGTGCGCT	0.33	0.354	-0.0207	0.212	-0.126	0.471	-0.324	1.44	2.63	1.98	1.55	0.494	0.467	0.307	-0.399	1.01	-0.0662	0.48	-0.121	-0.0211
CCGACTGGGGCAAAGGTTGCCATACTCAGTACGA	-0.0811	-0.081	-0.3	0.302	-1.06	4.05	9.16	7.89	7.65	8.16	4.21	4.73	-0.511	-0.658	0.733	0.388	-0.135	1.14	-0.228	1.03
CGAACGAGGGCATGAGCTGATAGCAAATGCCGAT	0.486	0.253	-0.266	0.0131	-0.954	1.39	1.02	0.67	-0.212	0.364	2.42	1.97	0.174	-0.689	-0.392	0.327	-0.221	0.529	-0.331	1.87
GCGAGCAGGCCATTTGGGTCACTCAATGACGGGC	0.039	-0.0343	-0.692	0.145	-1.06	1.37	0.6	0.408	-0.542	0.0983	0.844	2.03	-1.33	-0.968	0.0566	0.738	0.189	0.937	-0.309	1.69
AGTCAAAGTTCATCTAGGTAACCTAAGATATGCT	6.25	6.2	6.02	4.02	2	4.99	6.33	6.35	3.52	5.54	0.989	3.71	1.38	1.29	3.22	5.34	6.67	3.84	1.21	4.88
